Values joined by “and” are separate entries in the source; they are usually repeats but may differ in a detail not shown here. Identical values can stand only once. Inconclusive results are not listed. Active and inactive are the calls of the source. The call rests on the fitted dose curve.
Test: qHTS Assay for Lipid Storage Modulators (AID 1519); on activity change, negative = inhibition: on the % scale 0 is the no-effect control and ±100 the full control effect
Settings: Drosophila S3 cells, BODIPY lipid droplet/cell ratio, laser cytometry, cells loaded with oleic acid
Text: NIH Molecular Libraries Probe Production Centers Network [MLPCN]
NIH Chemical Genomics Center [NCGC]
Assay Submitter (PI): Beller, Mathias; Max-Planck-Institut fur Biophysikalische Chemie
NCGC Assay Overview: Storing lipids as a reservoir for energy or the anabolism of elementary metabolites is a common feature of probably all cells and is conserved from bacteria to humans. The universal cellular lipid storage organelle is the so-called lipid storage droplet (LD). Although ubiquitous, LDs share a simple structure composed of a hydrophobic core that harbors the storage lipids, which is shielded by a droplet-specific phospholipid monolayer to which proteins are attached. The current model of LD biogenesis involves an incorporation of the lipid core into the membrane leaflets of the endoplasmic reticulum (ER) followed by a subsequent budding-like maturation of a LD, which ultimately pinches off. Once released, LD volume can increase by localized lipogenesis or fusion of existing droplets. Storage lipids are re-mobilized enzymatically by lipase activity. Lipase regulation in the adipocyte is heavily studied and involves multiple components including catecholamine signaling, the LD-associated proteins Perilipin and comparative gene identification-58 (CGI-58) and at least two lipases named hormone sensitive lipase (HSL) and adipocyte triglyceride lipase (ATGL). LD regulation outside of the adipocyte is poorly understood and only few components are known. However, there is an urgent need to learn more about ectopic fat depots as mislocalized storage of lipids, for example in the liver or muscle, is an eminent health problem associated with insulin resistance or the metabolic syndrome. We developed a laser-scanning cytometer assay to enable 1,536-well screening and combined the results of the small molecules screen with an RNAi database based on lipid storage.
NCGC Assay Protocol Summary:
We dispensed 4 uL of cells at 1.25 x 10^6 cells/mL into LoBase Aurora COC 1,536-well plates (black walled, clear bottom) with a bottle-valve solenoid-based dispenser (Aurora) to obtain 5,000 cells/well. Triacsin C (Sigma-Aldrich T-4540), an inhibitor of long-chain fatty acyl CoA synthetase that blocks synthesis of triglycerides, was used as a positive control for lipid under-storage. A total of 23 nL of compound solution of different concentrations were transferred to the assay plates using a Kalypsys pin tool equipped with a 1,536-pin array containing 10-nL slotted pins (FP1S10, 0.457-mm diameter, 50.8 mm long; V&P Scientific). One microliter of oleic acid (400 uM) was added, and the plate was lidded with stainless steel rubber gasket lined lids containing pinholes. […] Fluorescence was detected by excitation of the fluorophores with a 488-nm laser on an Acumen Explorer (TTP Lab Tech). The total intensity in channel 1 (500-530 nm) reflected lipid droplet accumulation. […] The ratio of the total intensity in PMT channel 1 over total intensity of channel 3 was also calculated. Percent activity was computed relative to an internal control (100% inhibited lipid droplet deposition due to the presence of 20 uM Triacsin C), which was added to 32 wells/plate.

[1] = measured here: cell count channel max response
[2] = measured here: lipid channel max response
Potency means the concentration at half of the fitted maximal effect.

| Compound | activity change, negative = inhibition (at 25.7 µM (top of the series)) | activity change, negative = inhibition (at 57.5 µM (top of the series)) | max response [1] | max response [2] | Potency |
| --- | --- | --- | --- | --- | --- |
| c1ccc2nc(N3CCNCC3)ccc2c1 | -1.91% (inactive) | 4.37% (inactive) and 6.17% (inactive) | -6.47% and 8.94% and 1.83% | -9.05% and 14.3% and 11.9% |  |
| NC(=O)CN1CCCC1=O | -1.06% (inactive) | 8.11% (inactive) | -2.61% and 10.4% | -4.04% and 22.9% |  |
| COC(=O)C1=CCCN(C)C1 | 0.438% (inactive) | 7.06% (inactive) and -4.88% (inactive) | 20.3% and 3.22% and -69.9% | 21.3% and 16.2% and -73.3% |  |
| CN(C)C(=O)Oc1cccc([N+](C)(C)C)c1 | -1.76% (inactive) | 8.87% (inactive) | 2.56% and -8.73% | 2.57% and 1.95% |  |
| COc1ccc(CN2CCNCC2)c(OC)c1OC | -1.99% (inactive) |  | -6.25% | -8.59% |  |
| OC(c1ccccc1)(c1ccccc1)C1CCNCC1 | -3.2% (inactive) |  | -4.3% | -6.81% |  |
| O=C(NC(=O)c1c(F)cccc1F)Nc1cc(Cl)c(OC(F)(F)C(F)C(F)(F)F)cc1Cl (stereo not given) |  | -23.4% (inactive) | 4.92% | -17.8% |  |
| CC[n+]1c(-c2ccccc2)c2cc(N)ccc2c2ccc(N)cc21 |  | 1.12% (inactive) | 2.87% | 6.23% |  |
| O=C(O)c1nn(Cc2ccc(Cl)cc2Cl)c2ccccc12 |  | -2.04% (inactive) | 45.4% | 43.5% |  |
| Clc1ccc(C(OCCN2CCCCC2)c2ccccc2)cc1 (stereo not given) |  | 10.4% (inactive) | 15.5% | 25.9% |  |
| CNC(=O)Oc1ccc2c(c1)[C@]1(C)CCN(C)[C@@H]1N2C |  | 0.848% (inactive) | -15.1% | -15.5% |  |
| CCCCCCCCCCCCCCCC[n+]1ccccc1 |  |  | -21.8% | -114% | 10 µM (active) |

From PubChem BioAssay (NCATS)
